The whole screen tested about 52,000 compounds, of which about 1,700 (3.3%) were called active. Rule as the data show it: active = survival mostly below about 52% (no sharp cut-off); inactive = mostly above about 56%. For the sample, actives were picked, then their nearest neighbours and some compounds at random.
tested on: Wild type; assay: S. aureus survival, RN4220 and DeltatarO strains – OD600, teichoic acid synthesis inhibitors, primary screen (AID 463173); conditions: S. aureus RN4220 wild type/DeltatarO growth, OD600, 18 h, stronger effect = lower value, screened at 18.75 µg/mL (by protocol)

**Q.** For `CCc1ccccc1NC(=O)Cn1c(SCc2ccc(F)cc2)nc2ccncc21`, which survival is on record?
**A.** Its survival is 48% (inactive).

**Q.** Which survival does the source give for `COc1cccc(C(=O)Nc2cccc(C(=O)OCc3cc(=O)n4c(C)csc4n3)c2)c1` here?
**A.** The survival was 133% (inactive).

**Q.** For `CCCC1=Nc2cc(C(=O)N3CCC(C)CC3)ccc2Sc2ccc(C)cc21`, which survival is on record?
**A.** Its survival is 107% (inactive).

**Q.** `CCCS(=O)(=O)c1ncc(Cl)c(C(=O)Nc2scc(-c3ccccc3)c2C(=O)OCC)n1` was tested. Which survival did it give?
**A.** Its survival is 4% (active).

**Q.** For `Cc1cc(C)cc(OC(C)C(=O)Nc2c(C(=O)c3ccccc3)oc3ccccc23)c1` (stereo unspecified), which survival is on record?
**A.** Its survival is -1% (active).

**Q.** With `Cc1cc(N2CCN(C)CC2)nc2ccc(NC(=O)c3ccc(C(C)(C)C)cc3)cc12` as the compound, how does the survival read?
**A.** Its survival is -20% (active).

**Q.** For `Cc1ccc2ccc3cc(C(=O)N4CCN(c5ccccc5F)CC4)nc3c2[nH]1`, which survival is on record?
**A.** The survival was 78% (inactive).

**Q.** `COc1ccc(C(C)=O)cc1CSc1nc(NCCc2ccccc2)c2ccccc2n1` was tested. Which survival did it give?
**A.** The survival was 47% (inactive).

**Q.** `CCC(Sc1nnc(C)n2c1cc1sccc12)C(=O)Nc1ccccc1F` (stereo unspecified) was tested. Which survival did it give?
**A.** The survival was 79% (inactive).

**Q.** Which survival does the source give for `CCC(=O)N1CCc2cc(S(=O)(=O)NC(C(=O)NCCc3ccccc3)C(C)C)ccc21` (stereo unspecified) here?
**A.** The survival was 83% (inactive).

**Q.** For `COc1ccc(C2C(=O)N(C3CCC(C)CC3)CC(=O)N2C2CCCC2)cc1OC` (stereo unspecified), which survival is on record?
**A.** The survival was -4% (active).

**Q.** How did the survival turn out when `CCc1ccc(NC(=O)C2CCN(c3nc(-c4ccc(OC)cc4)no3)CC2)cc1` was run?
**A.** The survival was 66% (inactive).

**Q.** `Cc1ccc(-n2ncc3c(N4CCC(Cc5ccccc5)CC4)ncnc32)cc1` was tested. Which survival did it give?
**A.** The survival was 70% (inactive).

**Q.** With `NC(=O)C1CCN(c2nc(C3CC3)nc3c2nnn3Cc2ccccc2Cl)CC1` as the compound, how does the survival read?
**A.** Its survival is 108% (inactive).

**Q.** `COc1ccc(C)cc1NC(=O)N(C(C)C)C1CCN(C(C)=O)CC1` was tested. Which survival did it give?
**A.** The survival was 85% (inactive).

**Q.** With `COc1cc(-c2nnn(CC(=O)Nc3ccc(OC(F)(F)F)cc3)n2)cc(OC)c1OC` as the compound, how does the survival read?
**A.** Its survival is 92% (inactive).

**Q.** How did the survival turn out when `CCOc1ccc(Nc2nc(N)c(C(=O)c3ccccc3Cl)s2)cc1` was run?
**A.** Its survival is -2% (active).

**Q.** How did the survival turn out when `O=S1(=O)c2ccccc2N(Cc2ccccc2)c2ccccc21` was run?
**A.** The survival was 69% (inactive).

**Q.** Which survival does the source give for `Cc1ccc(Cn2c(SCC(=O)NCc3ccccc3)nc3ccsc3c2=O)cc1` here?
**A.** Its survival is 76% (inactive).

**Q.** `CCCn1c(-c2cccc(Br)c2)nc2ccccc21` was tested. Which survival did it give?
**A.** The survival was 3% (active).

**Q.** With `CCCOc1ccc(NC(=O)CC2C(=O)N(c3ccccc3)C(=O)N2Cc2ccc(F)cc2)cc1` (stereo unspecified) as the compound, how does the survival read?
**A.** The survival was -1% (active).

**Q.** How did the survival turn out when `COc1cc(NC(=O)CSc2nc3ncccc3o2)cc(OC)c1` was run?
**A.** The survival was 57% (inactive).

**Q.** How did the survival turn out when `CCOc1ccc(NC(=O)/C(C#N)=C\c2cc(C)n(C)c2C)cc1` was run?
**A.** The survival was 103% (inactive).

**Q.** Which survival does the source give for `COc1ccccc1Nc1nc2c(S(=O)(=O)c3ccc(C(C)C)cc3)nnn2c2ccsc12` here?
**A.** The survival was 116% (inactive).

**Q.** For `COc1ccc(Cl)cc1NC(=O)C1CCN(c2ncnc3c2nc2n3CCCCC2)CC1`, which survival is on record?
**A.** Its survival is 82% (inactive).

**Q.** `Cc1nn(C(=O)c2ccc(Br)cc2)c(C)c1Sc1ccccc1` was tested. Which survival did it give?
**A.** The survival was -4% (active).

**Q.** For `O=C1NC(=O)C(Nc2ccccc2Cl)S1` (stereo unspecified), which survival is on record?
**A.** Its survival is 108% (inactive).

**Q.** For `Cc1ccccc1NC(=O)c1ccc(F)c(S(=O)(=O)N(C)Cc2ccccc2)c1`, which survival is on record?
**A.** Its survival is 66% (inactive).

**Q.** For `COc1ccc(CNC(=O)CSc2n[nH]c(-c3ccc(F)cc3)n2)cc1`, which survival is on record?
**A.** The survival was 120% (inactive).

**Q.** How did the survival turn out when `CCSc1nsc(NC(=O)Nc2cccc(F)c2)n1` was run?
**A.** The survival was 0% (active).

**Q.** `COc1ccccc1C(=O)NC(=O)Nc1ccc(-n2nc(C(F)(F)F)cc2C(F)(F)F)cc1` was tested. Which survival did it give?
**A.** The survival was 101% (inactive).

**Q.** `COc1ccc(CNC(=O)c2ccc3c(c2)NC(=O)C(CS(=O)(=O)Cc2ccccc2Cl)N3)cc1` (stereo unspecified) was tested. Which survival did it give?
**A.** The survival was 49% (inactive).

**Q.** With `COc1ccc(N2CCN(C(CNC(=O)C(=O)NCCc3ccccc3)c3cccnc3)CC2)cc1` (stereo unspecified) as the compound, how does the survival read?
**A.** The survival was 84% (inactive).

**Q.** For `CCOc1cc(C#N)c(NC(=O)c2cccc(S(=O)(=O)N3CCOCC3)c2)cc1OCC`, which survival is on record?
**A.** Its survival is 131% (inactive).

**Q.** For `O=C(NCC(c1ccco1)S(=O)(=O)c1cccs1)c1ccccc1F` (stereo unspecified), which survival is on record?
**A.** The survival was 80% (inactive).

**Q.** For `CCOC(=O)c1c(NC(=O)c2ccc(C)c(C)c2)sc2c1CCCCC2`, which survival is on record?
**A.** Its survival is 0% (active).

**Q.** `CC1(c2ccc(Cl)cc2)CC(C)(C)N(C(=O)c2ccccc2)c2ccccc21` (stereo unspecified) was tested. Which survival did it give?
**A.** Its survival is -11% (active).

**Q.** For `COc1ccc2c(c1)c1c(c(=O)n(Cc3ccccc3)c(=O)n1Cc1ccc(C)cc1)n2C`, which survival is on record?
**A.** Its survival is 87% (inactive).

**Q.** For `Oc1ccccc1-c1nc(/C=C/c2ccc(F)cc2)nn1-c1ccccc1`, which survival is on record?
**A.** The survival was 34% (inactive).

**Q.** Which survival does the source give for `Cc1cccc(-c2noc(-c3ccc(NCc4cccnc4)c([N+](=O)[O-])c3)n2)c1` here?
**A.** The survival was 81% (inactive).

**Q.** `CCc1cccc(CC)c1NC(=O)C(CC)n1nc(C)n2c(cc3cc(C)ccc32)c1=O` (stereo unspecified) was tested. Which survival did it give?
**A.** The survival was 73% (inactive).

**Q.** Which survival does the source give for `CC(NC(=O)CN1C(=O)c2cccnc2Oc2ccc(Cl)cc21)c1ccccc1` (stereo unspecified) here?
**A.** The survival was 74% (inactive).

**Q.** `CCc1nc2ccc(C(=O)N3CCN(c4ccccc4F)CC3)cc2nc1CC` was tested. Which survival did it give?
**A.** Its survival is 68% (inactive).

**Q.** How did the survival turn out when `COc1ccc(OC)c(Nc2ncnc3c2cnn3-c2cccc(Cl)c2)c1` was run?
**A.** Its survival is 64% (inactive).

**Q.** With `COc1cccc(NS(=O)(=O)c2ccc3c(c2)N(C)C(=O)CC(=O)N3C)c1` as the compound, how does the survival read?
**A.** The survival was 78% (inactive).

**Q.** With `CCCN(C(=O)CCc1nc(-c2ccc(OC)cc2)no1)c1ccccc1F` as the compound, how does the survival read?
**A.** The survival was 0% (active).

**Q.** With `COCC(C)NC(=O)C1=CC(c2ccc3c(c2)OCO3)=NS(=O)(=O)N1C` (stereo unspecified) as the compound, how does the survival read?
**A.** Its survival is 103% (inactive).

**Q.** `Cc1ccc(C)c(CN2CCCN(Cc3ccccc3C)S2(=O)=O)c1` was tested. Which survival did it give?
**A.** The survival was 76% (inactive).

**Q.** `CN(C)c1ccc(CNC(=O)C2CCN(S(=O)(=O)c3cn(C)cn3)CC2)cc1` was tested. Which survival did it give?
**A.** The survival was -2% (active).

**Q.** With `COCCCNC(=O)c1ccc(Cn2c(=O)c3ccccc3n(CC(=O)Nc3ccc(C)cc3C)c2=O)cc1` as the compound, how does the survival read?
**A.** The survival was 100% (inactive).

**Q.** How did the survival turn out when `COc1ccc(CCNC(=O)c2nc(SCc3ccc(F)cc3)ncc2Cl)cc1OC` was run?
**A.** The survival was 86% (inactive).

**Q.** Which survival does the source give for `COc1ccc(-n2c(=O)c3sc4ccccc4c3n(Cc3ccccc3C)c2=O)cc1OC` here?
**A.** The survival was 89% (inactive).

**Q.** For `CCOc1ccc(NC(=O)CN2CCN(CC(=O)Nc3ccccc3OCC)CC2)cc1`, which survival is on record?
**A.** Its survival is 81% (inactive).

**Q.** With `Cc1ccc(OCC(=O)Nc2ccc(C(=O)OCc3cc(=O)n4nc(C5CC5)sc4n3)cc2)cc1` as the compound, how does the survival read?
**A.** The survival was 81% (inactive).

**Q.** With `Cc1ccc(C)c(CSc2nnc3[nH]c(=O)cc(-c4ccccc4)n23)c1` as the compound, how does the survival read?
**A.** The survival was 86% (inactive).

**Q.** With `CCOc1ccc(C2CC(=O)c3c([nH]c(C(=O)OC4CCCCCC4)c3C)C2)cc1` (stereo unspecified) as the compound, how does the survival read?
**A.** Its survival is 79% (inactive).

**Q.** Which survival does the source give for `COc1ccc(Cn2c(SCc3ccc(C(=O)NCc4ccccc4F)cc3)nc3cccnc32)cc1` here?
**A.** The survival was 67% (inactive).

**Q.** `CCOC(=O)c1c(NC(C)=O)c2c3c(sc2n1Cc1nc(-c2ccc(Cl)cc2)oc1C)CCCC3` was tested. Which survival did it give?
**A.** The survival was 81% (inactive).

**Q.** With `O=C(Nc1c(C(=O)N2CCN(c3ccc(F)cc3)CC2)oc2ccccc12)c1ccco1` as the compound, how does the survival read?
**A.** Its survival is 88% (inactive).

**Q.** Which survival does the source give for `CCCCCn1c(CNC(=O)c2ccccc2)nc2ccccc21` here?
**A.** The survival was 89% (inactive).

**Q.** Which survival does the source give for `CCSc1ncc(Cl)c(C(=O)Nc2ccc(S(=O)(=O)N(C)c3ccccc3)cc2)n1` here?
**A.** The survival was 84% (inactive).

Source: PubChem BioAssay AID463173 (ICCB-Longwood Screening Facility, Harvard Medical School, 2010)
